{"source": "PubChem BioAssay AID1053133", "about": "(Broad Institute, 2014)", "note": "About 10 (0.01%) of roughly 89,000 compounds were called active. Inconclusive results (about 10%) are left out. No stated cut-off is given here; in the data, active means activity change below about -37% (passing the limit was not always enough); inconclusive means no clear call, values can overlap the other calls; tested in A549 cells. A selection follows."}
{"test": "Vaccinia orthopox stage-specific inhibition, primary screen, cell-based, single point (AID 1053133)", "conditions": "Vaccinia-infected cells, mCherry/Venus stage reporter fluorescence, stronger effect = lower value, concentration not given here; activity change (Venus): measured here: Venus reporter, other viral stage", "units": {"activity change (Venus)": "%"}}
{"smiles": "O=C(C[C@H]1C=C[C@@H](NS(=O)(=O)c2ccc(F)cc2)[C@@H](CO)O1)NC1CCC1", "activity change (Venus)": 1.04, "activity change (mCherry)": "-4.64% (inactive)"}
{"smiles": "COc1ccc2c3c(n(C)c2c1)[C@@H](CO)NCC31CCN(CC2CC2)CC1", "activity change (Venus)": -18.9, "activity change (mCherry)": "-27.4% (inactive)"}
{"smiles": "O=C([C@@H]1[C@@H](CO)[C@@H]2Cn3c(ccc(C4=CCCC4)c3=O)[C@H]1N2C(=O)c1ccncc1)N1CCCCC1", "activity change (Venus)": 16.9, "activity change (mCherry)": "10.1% (inactive)"}
{"smiles": "C[C@@H]1CCCCO[C@H](CN(C)S(=O)(=O)c2cccs2)[C@H](C)CN([C@@H](C)CO)C(=O)c2cc(NC(=O)Nc3ccc4c(c3)OCO4)ccc2O1", "activity change (Venus)": 8.44, "activity change (mCherry)": "9.35% (inactive)"}
{"smiles": "COCC(=O)N1CC2(CN(C(=O)c3cccnc3)C2)c2c([nH]c3cc(OC)ccc23)[C@H]1CO", "activity change (Venus)": -0.352, "activity change (mCherry)": "2.73% (inactive)"}
{"smiles": "Cc1ccccc1S(=O)(=O)N[C@@H]1CC[C@H](CCn2cc(-c3ccc(F)cc3)nn2)O[C@@H]1CO", "activity change (Venus)": -24.8, "activity change (mCherry)": "-28.1% (inactive)"}
{"smiles": "CO[C@@H]1CC[C@@H]2CCOc3c(C#N)cccc3C(=O)N(C)C[C@H](C)C(=O)N(C)C[C@H]1O2", "activity change (Venus)": 8.81, "activity change (mCherry)": "14.4% (inactive)"}
{"smiles": "C[C@@H]1CN([C@@H](C)CO)C(=O)c2cc(NC(=O)Cc3ccccc3)ccc2O[C@@H](C)CCCCO[C@H]1CN(C)C(=O)Nc1cccc2ccccc12", "activity change (Venus)": 18.5, "activity change (mCherry)": "21.9% (inactive)"}
{"smiles": "CN(C)CCCNC(=O)C[C@H]1CC[C@H]2[C@@H](COC[C@H](O)CN2CC2CCCCC2)O1", "activity change (Venus)": 5.87, "activity change (mCherry)": "3.25% (inactive)"}
{"smiles": "C[C@@H]1CCCCO[C@@H](CN(C)Cc2ccc3c(c2)OCO3)[C@H](C)CN([C@@H](C)CO)C(=O)c2cc(NS(C)(=O)=O)ccc2O1", "activity change (Venus)": 5.91, "activity change (mCherry)": "-0.705% (inactive)"}
{"smiles": "COc1ccc2c3c(n(C)c2c1)[C@H](CO)N(CC1CCOCC1)CC31CCN(C(C)=O)CC1", "activity change (Venus)": 11, "activity change (mCherry)": "17.4% (inactive)"}
{"smiles": "CN(C)CC(=O)Nc1ccc2c(c1)[C@@H]1C[C@H](CC(=O)NCc3ccc(Cl)cc3)O[C@@H](CO)[C@@H]1O2", "activity change (Venus)": 5.77, "activity change (mCherry)": "-4.73% (inactive)"}
{"smiles": "COc1ccc2c3c([nH]c2c1)[C@@H](CO)N(C(=O)c1ccc(F)cc1)CC31CCN(C(=O)Nc2ccc(F)cc2)CC1", "activity change (Venus)": -2.47, "activity change (mCherry)": "1.1% (inactive)"}
{"smiles": "C[C@H](CO)N1C[C@H](C)[C@H](CN(C)Cc2cccc(F)c2)Oc2ncc(C#CCN(C)C)cc2C1=O", "activity change (Venus)": -6.38, "activity change (mCherry)": "-10.3% (inactive)"}
{"smiles": "COc1ccc(S(=O)(=O)N[C@@H]2CC[C@@H](CC(=O)NCCc3ccccc3)O[C@@H]2CO)cc1", "activity change (Venus)": -2.59, "activity change (mCherry)": "3.47% (inactive)"}
{"smiles": "O=C(NCC[C@@H]1CC[C@@H](NS(=O)(=O)c2ccc(Cl)cc2)[C@@H](CO)O1)c1ccccc1F", "activity change (Venus)": -4.89, "activity change (mCherry)": "-8.02% (inactive)"}
{"smiles": "COc1ccc(S(=O)(=O)Nc2ccc3c(c2)C(=O)N([C@@H](C)CO)C[C@H](C)[C@@H](CN(C)C(=O)c2ccccc2)OCCCC[C@H](C)O3)cc1", "activity change (Venus)": -18.1, "activity change (mCherry)": "-21.6% (inactive)"}
{"smiles": "CC(C)NC(=O)N1Cc2cc(C(=O)NCC(F)(F)F)nc(-c3cccc(-c4cc5ccccc5o4)c3)c2[C@@H]1CCO", "activity change (Venus)": -13.3, "activity change (mCherry)": "-16.3% (inactive)"}
{"smiles": "C[C@@H]1CN([C@@H](C)CO)C(=O)Cc2cc(NS(=O)(=O)c3cccs3)ccc2O[C@H]1CN(C)S(=O)(=O)c1ccc(F)cc1", "activity change (Venus)": 4.55, "activity change (mCherry)": "-5.12% (inactive)"}
{"smiles": "CO[C@@H]1CN(C)C(=O)c2cc(NC(=O)C3CC3)ccc2OC[C@H](C)N(C(=O)CN(C)C)C[C@H]1C", "activity change (Venus)": -3.17, "activity change (mCherry)": "-2.47% (inactive)"}
{"smiles": "O=C(C[C@@H]1CC[C@H](NC(=O)Nc2ccc3c(c2)OCO3)[C@H](CO)O1)NCc1ccccc1", "activity change (Venus)": 14.1, "activity change (mCherry)": "19.4% (inactive)"}
{"smiles": "C=CCOC(=O)C1=C[C@@H](c2ccccc2)C[C@@H](OCc2ccc(CO)cc2)O1", "activity change (Venus)": -3.63, "activity change (mCherry)": "2.64% (inactive)"}
{"smiles": "O=C(C1CCCC1)N1CC(=O)N2[C@@H](CO)[C@@H](c3ccc(-c4cccnc4)cc3)[C@@H]2C1", "activity change (Venus)": -4.04, "activity change (mCherry)": "-5.69% (inactive)"}
{"smiles": "Cc1ccccc1-c1cnc2c(c1)C(=O)N([C@H](C)CO)C[C@@H](C)[C@H](CN(C)C(=O)c1cccnc1)O2", "activity change (Venus)": -1.16, "activity change (mCherry)": "-1.67% (inactive)"}
{"smiles": "CN(C)C(=O)c1ccc(-c2ccc(C3[C@H]4CNC[C@@H]3N4C(=O)Nc3cc(F)ccc3F)cc2)cc1", "note": "(some centres undefined)", "activity change (Venus)": 3.11, "activity change (mCherry)": "14.7% (inactive)"}
{"smiles": "O=C(C1CCCCC1)N1CC2(C1)[C@H](c1ccccc1)[C@@H](CO)N2CCC(F)(F)F", "activity change (Venus)": -3.18, "activity change (mCherry)": "-9.06% (inactive)"}
{"smiles": "CC(=O)Nc1ccc2c(c1)C(=O)N(C)[C@H]1CC[C@@H](CC(=O)NCC3CC3)O[C@H]1CO2", "activity change (Venus)": 11.1, "activity change (mCherry)": "7.92% (inactive)"}
{"smiles": "CCC(=O)N(C)C[C@@H]1Oc2ncc(/C=C/c3ccccc3)cc2C(=O)N([C@@H](C)CO)C[C@H]1C", "activity change (Venus)": 1.22, "activity change (mCherry)": "12.1% (inactive)"}
{"smiles": "O=C(O)C[C@H]1C=C[C@@H](NC(=O)Nc2cc(F)ccc2F)[C@@H](CO)O1", "activity change (Venus)": 9.94, "activity change (mCherry)": "8.15% (inactive)"}
{"smiles": "COCC(=O)N(C)C[C@H]1Oc2cc(C#C[C@@H](C)O)ccc2S(=O)(=O)N([C@@H](C)CO)C[C@@H]1C", "activity change (Venus)": -7.76, "activity change (mCherry)": "2.13% (inactive)"}
{"smiles": "CCC(=O)N(C)C[C@@H]1Oc2cc(-c3ccc(C#N)cc3)ccc2S(=O)(=O)N([C@@H](C)CO)C[C@@H]1C", "activity change (Venus)": 0.0371, "activity change (mCherry)": "-1.36% (inactive)"}
{"smiles": "COc1ccc2c3c(n(C)c2c1)[C@@H](CO)N(S(C)(=O)=O)CC31CCN(C(=O)C2CCC2)CC1", "activity change (Venus)": -12.1, "activity change (mCherry)": "-2.22% (inactive)"}
{"smiles": "CC(C)C#Cc1cnc2c(c1)C(=O)N([C@H](C)CO)C[C@H](C)[C@@H](CN(C)C(=O)Nc1cc(F)ccc1F)O2", "activity change (Venus)": -6.46, "activity change (mCherry)": "-3.74% (inactive)"}
{"smiles": "COc1ccccc1NC(=O)N1C[C@@H](O)COC[C@H]2O[C@@H](CC(=O)NCc3ccccc3)CC[C@@H]21", "activity change (Venus)": -3.27, "activity change (mCherry)": "-5.93% (inactive)"}
{"smiles": "Cc1cccc(-c2ccc([C@@H]3[C@H]4CN(C(=O)c5ccccc5)CC(=O)N4[C@H]3CO)cc2)c1", "activity change (Venus)": -26.3, "activity change (mCherry)": "-24.1% (inactive)"}
{"smiles": "CCCN1C[C@H](C)[C@@H](OC)CN(C)C(=O)c2ccc(NC(=O)C3CCOCC3)cc2OC[C@@H]1C", "activity change (Venus)": 5.44, "activity change (mCherry)": "13.4% (inactive)"}
{"smiles": "C[C@H]1CN([C@@H](C)CO)C(=O)CCCn2nncc2CO[C@@H]1CN(C)C(=O)Nc1ccc(N2CCN(C)CC2)cc1", "activity change (Venus)": 3.05, "activity change (mCherry)": "3.06% (inactive)"}
